ZTA DNA inh: counter-screen for EBNA-1 inhibitors: inhibitors of Epstein-Barr virus ZTA | ZTA-DNA binding, fluorescence polarization | P03206 | inhibition, % at 11 µM | 320,000 compounds, 0.15% hits | AID 2234; in the data active = inhibition above about 33%
Target sequence (P03206 whole entry, looked up): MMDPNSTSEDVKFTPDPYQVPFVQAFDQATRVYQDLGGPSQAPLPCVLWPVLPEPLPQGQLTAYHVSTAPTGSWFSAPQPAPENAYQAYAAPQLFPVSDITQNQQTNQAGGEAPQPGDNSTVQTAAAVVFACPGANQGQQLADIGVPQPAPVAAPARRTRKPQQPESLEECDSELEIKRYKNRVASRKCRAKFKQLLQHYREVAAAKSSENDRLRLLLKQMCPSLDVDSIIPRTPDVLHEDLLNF
NR3A LBD binder: modulators (binders) of human NR3A ligand-binding domain; NR3A LBD differential scanning fluorimetry, Tm shift; 0% = protein alone, 100% = glycine-bound protein; Tm shift relative to glycine control, % at 25 µM; 340,000 compounds, 2.5% hits; AID 1259313;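 active = melting temperature shift of at least 10% of the positive control shift, at one fixed dose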
Rpn11 block: Rpn11 (human) deubiquitinase inhibition; O00487; human 26S proteasome, Ub4-pepOG fluorescence polarization; 20S core pre-blocked with epoxomicin; inhibition, % at 20 µM; 360,000 compounds, 0.59% hits; AID 588493;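 active = inhibition at 20 µM, scaled to each plate's controls, above about 33%, limit read from the data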
Target sequence (O00487 whole entry, looked up): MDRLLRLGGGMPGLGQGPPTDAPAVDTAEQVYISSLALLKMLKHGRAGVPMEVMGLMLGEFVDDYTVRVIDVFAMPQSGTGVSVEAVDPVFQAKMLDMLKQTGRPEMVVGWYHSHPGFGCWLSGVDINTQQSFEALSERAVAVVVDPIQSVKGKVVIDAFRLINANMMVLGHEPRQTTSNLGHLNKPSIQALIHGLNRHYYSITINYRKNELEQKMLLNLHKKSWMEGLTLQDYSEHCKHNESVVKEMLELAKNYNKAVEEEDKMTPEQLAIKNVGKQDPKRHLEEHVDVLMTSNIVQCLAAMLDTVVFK
dFosB activator: activators of mouse delta FosB homodimer; purified delta FosB, TAMRA-CDK5 oligo fluorescence polarization; percent of positive-control signal above neutral wells; activation, % at 25 µM; 340,000 compounds, 0.99% hits;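 active = mean activation above about 17%, with every replicate also reaching it, limit read from the data, passing the limit was not always enough; inconclusive = only one of the two conditions met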
TPT1 inh: C. albicans TPT1 enzyme inhibition. 300,000 compounds, 0.81% hits. inhibition, % at 5 µM. recombinant caTPT1, FP RNA substrate dephosphorylation;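 active = inhibition above the mean of all tested compounds plus 3 SD, set per screening campaign, cut at about 24% in these data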;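 note: plate controls were DMSO alone for no effect and ferristatin control at 100 nM for full effect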
EBNA-1 inh: blocks EBNA-1 binding to DNA; EBNA-1 DNA binding, fluorescence polarization; inhibition, % at 14.8 µM; 300,000 compounds, 0.34% hits; in the data active = inhibition above about 28%
Active calls of the source: *; ? = inconclusive; · = not tested or not shown. In the library only some 4.5% were active in any assay of this set; here they are far more common.

SMILES	ZTA DNA inh	NR3A LBD binder	Rpn11 block	dFosB activator	TPT1 inh	EBNA-1 inh
COc1ncnc2c1ncn2CCCN(C)Cc1ccco1	·	·	2	·	·	·
Cc1ccc2[nH]c(=O)c(CN(Cc3cccs3)C(=S)NCc3ccco3)cc2c1	-10	13*	2	15	0	8
Fc1ccc(-c2ccc3nccn3c2)cc1Cl	·	·	6	·	·	·
CNC(=O)c1cc(Oc2ccc(NC(=O)c3[nH]c(-c4ccccc4)c4c3C(=O)N(C)C4=O)cc2)ccn1	·	·	-2	·	·	·
Cc1ccc2nc(SCC(=O)c3c[nH]c4ccccc34)[nH]c2c1	-27	15*	21	12	1	5
CN1CCC(N(C)S(=O)(=O)c2ccc(NC(=O)COc3cccc(C(F)(F)F)c3)cc2)CC1	0	1	3	-84	-2	2
Cc1cccc(C(=O)Nc2cccc(C(=O)N/N=C/c3ccncc3)c2)c1	14	0	2	-4	-2	-1
CCSc1cc(N2CCCC2)nc(-c2ccc(F)cc2)n1	-1	1	-5	-4	0	-4
CC1CCN(S(=O)(=O)c2ccc(C(=O)Nc3ccccc3-c3nc4ccccc4[nH]3)cc2)CC1	-6	31*	-1	6	6	-1
COc1ccc(S(=O)(=O)c2nnn(-c3cccc(Cl)c3)c2N)cc1	-9	19*	-8	0	-1	-12
C[C@H]1CN([C@@H](C)CO)C(=O)CCCn2cc(nn2)CO[C@@H]1CN(C)C(=O)Nc1ccc(F)cc1	·	·	4	·	·	·
COc1ccc(CNC(=O)c2noc(C)c2[N+](=O)[O-])cc1	7	1	-1	4	-1	11
O=C(CCN1C(=O)S/C(=C\C=C\c2ccccc2)C1=O)Nc1ccc(O)cc1	27	13*	4	3	-1	23
O=C(/C=C/c1ccccc1[N+](=O)[O-])Nc1ccccc1	-1	6	-6	4	0	-2
COc1ccccc1NS(=O)(=O)c1ccc(O)c(NC(=S)NCC2CCCO2)c1 (stereo not given)	-18	2	-5	-5	2	-9
CC(=O)Nc1ccc(N=Cc2c(O)c3ccccc3oc2=O)cc1	·	-3	3	2	·	·
CC(=O)c1sc(-c2ccc(F)cc2)cc1NS(=O)(=O)c1ccccc1	17	0	-1	11	-1	6
COc1ccc(OC)c(Nc2nc(NCCO)c3ccccc3n2)c1	-3	2	-8	31*	-3	-5
COc1cc2cc(CN(Cc3cccs3)C(=S)Nc3ccccc3)c(=O)[nH]c2cc1OC	13	17*	1	13	1	-8
Cc1nc2ccc(C(=O)Nc3cccc([N+](=O)[O-])c3)cc2s1	-1	21*	-2	13	0	-5
COc1cc(/C=N/NC(=O)c2ccc(COc3ccccc3Cl)o2)cc(Br)c1O	1	2	18	34*	0	8
O=C(CN1CCN(S(=O)(=O)c2ccc(F)cc2)CC1)c1ccc(O)c(O)c1	-4	-3	-16	-9	0	-14
Cc1n[nH]c2ccc(Br)cc2c1=O	·	·	-3	·	·	·
S=C(NCCc1ccc(Cl)cc1)Nc1ccc(Cl)cc1Cl	-1	18*	4	4	-2	-1
COc1ccc(NC(=O)c2[nH]c(C)c(C(C)=O)c2C)cc1S(=O)(=O)Nc1ccc(Br)cc1	6	11*	-3	13	2	6
SMILES	ZTA DNA inh	NR3A LBD binder	Rpn11 block	dFosB activator	TPT1 inh	EBNA-1 inh
COc1ccc(Nc2nc(NCc3ccco3)nc(N/N=C/c3ccccc3F)n2)cc1	8	16*	17	1	2	0
COc1ccccc1C(=O)N/N=C/c1c[nH]c2ccccc12	9	14*	-2	-3	2	11
COc1ccc(-c2cc3c(=O)n(CC(=O)Nc4cccc(Cl)c4)nc(C)n3n2)cc1	-11	0	-2	24*	-2	-3
O=S(=O)(NCC(Nc1ccc(Cl)cc1)c1ccccc1)c1ccc(Cl)cc1 (stereo not given)	-1	28*	-9	-5	-2	10
Cc1cc(=O)oc2cc(OCc3ccc(S(=O)(=O)N4CCOCC4)cc3)ccc12	2	18*	-3	-12	-1	-6
O=C(Nc1ccc(Cl)cc1)Nc1ccccc1NS(=O)(=O)c1cccs1	-4	30*	0	-3	-1	5
Cc1ccnc(N/C=C(/NC(=O)c2ccccc2)C(=O)N/N=C\c2ccc(Cl)cc2)n1	27	-1	6	19*	1	14
Cc1[nH]c2ccccc2c1C(=O)CSC(=S)N(C)C	5	16*	2	3	-1	1
CC(OC(=O)c1ccc(NC(=O)CC#N)cc1)C(=O)Nc1nc(-c2ccccc2)cs1 (stereo not given)	8	21*	36	-3	9	7
CC(=O)Nc1nc(COc2ccccc2)cs1	-3	0	0	-8	0	8
CCc1cc2cc(C)c(C)cc2nc1SCC(=O)NNC(=O)c1ccco1	-7	13*	-7	-2	3	6
COC(=O)[C@]1(C)N[C@H](CN(C)C(=O)Nc2ccc(OC)cc2)[C@@H]2C(=O)N(C)C(=O)[C@@H]21	·	13*	-1	-2	·	·
COc1ccc(C(=O)Nc2cccc(-c3ccc4nncn4n3)c2)cc1OC	-6	-1	3	-8	2	0
COc1ccc(C2c3[nH]c4ccccc4c3CCN2Cc2cccn2-c2ncccn2)cc1C (stereo not given)	-3	-12	13	32*	-1	-6
CCc1ccc2c(c1)NC(=O)C2(C)Cc1ccc(C(F)(F)F)o1 (stereo not given)	·	·	-3	·	·	·
O=C(CSc1nc(Nc2ccccc2)nc(N2CCOCC2)n1)Nc1ccccc1Cl	-8	-5	-3	-2	-1	5
O=C(CCNC(=O)c1ccc(Cl)cc1)Nc1cccc(S(=O)(=O)N2CCCCCC2)c1	12	29*	-1	-16	-1	-13
CC1=CC(=C(C#N)C#N)C=C(C)N1CCN1CCN(C(=O)Nc2cccc(Cl)c2)CC1	-12	-4	-2	30*	2	21
O=[N+]([O-])c1ccc(/C=N/NC2=NS(=O)(=O)c3ccccc32)cc1	3	1	-2	-7	3	2
CCn1c2ccccc2c2cc(/C(C)=N/O)ccc21	-2	-3	5	-1	0	2
CCOCCc1c(O)nc(SCC(=O)N2CCOCC2)[nH]c1=O	4	-3	4	0	1	-5
COc1ccc([C@H]2C[C@H](O)[C@@H](n3cc(-c4ccc(F)cc4)nn3)CN2Cc2cccs2)cc1	·	·	6	·	·	·
COCCCC1CCN(C(=O)c2cc(COc3cc(C)ccc3C)on2)CC1	-15	4	-2	-5	2	-24
Cc1cc(C(=O)O)cc(S(=O)(=O)Nc2ccccc2C(=O)NC(C)c2ccccc2)c1C (stereo not given)	-4	-3	0	-4	-2	5
C=CCn1c(=NC(=O)c2ccc(S(=O)(=O)N3CCc4ccccc4C3)cc2)sc2cc(S(N)(=O)=O)ccc21	-1	19*	3	?	1	12
